# ATXN2 expr inh: Primary qHTS for Inhibitors of ATXN expression. hit rate 0.72% among 360,000. Potency, µM (highest dose often 57 µM), inactives show at the highest dose activity change, negative = inhibition, actives largely listed as inhibitors. HEK-293 ATXN2-luciferase reporter, luminescence, 24 h. AID 1745845, 2022; note: % is set by controls: 0 for no effect and ±100 for the full control effect; nearly all actives have a fitted effect of over 55% in size
#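 ATXN2-luciferase reporter cells (luciferase flanked by upstream and downstream ATXN2 gene portions) were treated 24 h at 37 °C with compounds at up to 57 uM. SteadyGlo luminescence gave expression; GF-AFC fluorescence gave viability.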
# HT1080 IDH1KD tx: qHTS for induction of synthetic lethality in tumor cells producing 2HG: qHTS for the HT-1080-IDH1KD cell line | HT-1080 IDH1 knockdown viability, ATP luminescence, 48 h | Potency, µM (series often up to 46.1 µM), for inactives: top-dose activity, negative = toxicity, hits mostly cytotoxic | hit rate 2% among 360,000;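 note: 0% = DMSO wells and -100% = cell-free medium wells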
#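 % activity derives from luminescence (CellTiter-Glo), normalised to DMSO and no-cell wells. HT-1080-IDH1KD cells, 750/well, had 48 h compound exposure at 37 °C.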
# ATXN viability: Viability Counterscreen for Primary qHTS for Inhibitors of ATXN expression. hit rate 0.49% among 400,000. AID 651635, 2014. Potency, µM (doses to about 56.7 µM), most hits filed as cytotoxic. S2 cells (HEK-293 line with an ATXN2-luciferase reporter) viability, CellTiter-Fluor protease fluorescence, 24 h; note: nearly all actives have a fitted effect of over 40% in size
# KB-V1 MDR tox: qHTS assay for MDR1-selective chemotherapeutics: Primary screen using the drug-selected MDR subline cells KB-V1 | KB-V1 MDR cells viability, CellTiter-Glo, 72 h | Potency, µM (doses to about 46.1 µM), usual class: cytotoxic | hit rate 3.4% among 400,000 | AID 1347076, 2019; note: % is set by controls: 0 for no effect and ±100 for the full control effect; nearly all actives have a fitted effect of over 60% in size
#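 Cells of the MDR subline KB-V1 are plated, dosed with compound at multiple concentrations, and incubated 72 h at 37 degrees C; CellTiter-Glo is then added and luminescence read after 10 min.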
# KB-3-1 cytotox: qHTS assay for MDR1-selective chemotherapeutics: Primary screen using the parental adenocarcinoma cell KB-3-1 | KB-3-1 viability, CellTiter-Glo ATP luminescence, 72 h | Potency, µM (series often up to 46.1 µM), usual class: cytotoxic | hit rate 1.4% among 400,000; note: % is set by controls: 0 for no effect and ±100 for the full control effect; nearly all actives have a fitted effect of over 60% in size
#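 Parental KB-3-1 viability, qHTS format: 72 h compound exposure, 37 °C; CellTiter-Glo; media-only wells and DMSO plates as controls; concentration-effect fits on corrected data.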
# HT1080-NT tox: qHTS for induction of synthetic lethality in tumor cells producing 2HG: qHTS for the HT-1080-NT fibrosarcoma cell line; HT-1080-NT fibrosarcoma viability, CellTiter-Glo ATP luminescence, 48 h; Potency, µM (top dose mostly 46.1 µM), for inactives: at the top dose activity, negative = less viability, actives largely listed as cytotoxic; hit rate 1.6% among 360,000;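 note: NT is the 2HG producing partner of a matched IDH1 knockdown line; 0% = DMSO-treated cells and -100% = media-only wells without cells; nearly all actives have a fitted effect of over 55% in size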
#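 Luminescent CellTiter-Glo readout after 48 hours of compound exposure at 37 degrees C defined viability of HT-1080-NT cells. Activity was normalized to DMSO wells and cell-free media wells; concentration-response curves were fitted and assigned curve classes.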
# Numbers without * were called inactive; i = inactive; ? = inconclusive; . = not tested or not shown; ! = not confirmed by another sample. Rows were chosen to be rich in hits. Some 6.2% of all compounds tested hit in one or more screens of this group. Calls come from the whole dose curve; as a rule, active = well fitted curve in the direction sought with a large enough effect; inconclusive = small, poorly fitted or top-dose-only effect, or another doubt; inactive = no such curve, though single readings can be large; an effect the other way counts as inactive or inconclusive. Potency is the fitted concentration of half-maximal effect.
SMILES,ATXN2 expr inh,HT1080 IDH1KD tx,ATXN viability,KB-V1 MDR tox,KB-3-1 cytotox,HT1080-NT tox
CCCn1c(-c2cccnc2Cl)nc2cc(Cl)c(Cl)cc21,-32%,?,?,16µM*,i,-11%
O=C(NNC(=S)Nc1ccc(Cl)cc1)c1ccccc1OC(F)F,?,?,i,3.3µM*,18µM*,?
Cc1cccc(N2CCN(C3C(=O)Nc4ccccc4-n4nnnc43)CC2)c1C (centres undefined),.,10µM*,.,?,?,?
CCOC(=O)C1=C(C)NC(C)=C(C(=O)OCC)C1c1cc2ccc(C)cc2[nH]c1=O,-5%,8.2µM*,i,i,6.5µM*,18µM*
Cc1ccc2c(c1)C(=O)C(=O)N2Cc1ccc(C(F)(F)F)cc1,?,-1%,28µM*,?,?,-5%
CCc1nc(N(CC)CC)c2oc3ccccc3c2n1,-9%,-15%,i,i,i,-21%
O=C(Nc1cccc(-c2csc(Nc3ccc(Cl)cc3)n2)c1)c1ccccc1,?,?,16µM*,i,i,?
O=C(Cn1ncc(Cl)c(Cl)c1=O)NC1CCCCC1,?,15µM*,.,i,?,13µM*
CCOC(=O)Cn1c(S(=O)(=O)Cc2ccc(Cl)cc2)nc(-c2ccccc2)c1-c1ccccc1,-3%,?,i,7.3µM*,?,?
O=C(CN1CCN(S(=O)(=O)c2ccc(F)cc2)CC1)Nc1ccc2c(c1)OCCO2,0%,-1%,i,?,i,-12%
COc1ccc(C(O)c2nc(-c3ccc(OC)c(OC)c3)cs2)cc1 (centres undefined),4%,10%,i,?,i,0%
CN(CCC#N)c1ccc(/C=C(\C#N)c2ccccn2)cc1,-25%,-6%,i,5.2µM*,?,-2%
O=C(Nc1cccc(-c2ccc(F)cc2)c1)C1CCCN(Cc2cccnc2)C1 (centres undefined),-3%,18µM*,i,?,i,?
CCOC(=O)N1CCN(C(=O)CCSc2ccc(C)cc2)CC1,25%,-4%,i,i,i,1%
N/C(=C\C(=O)c1cc(Cl)ccc1O)C(Cl)(Cl)Cl,20µM*,13µM*,?,7.3µM*,?,8.2µM*
Nc1ccn([C@@H]2O[C@H](CO)[C@@H](O)[C@@H]2O)c(=O)n1,?,?,i,i,i,-8%
Cc1c(C(=O)NCC2CCCO2)oc2ccc(Br)cc12 (centres undefined),45%,0%,i,i,i,0%
Cc1ccc(S(=O)(=O)Nc2ccccc2O)cc1,.,8%,.,i,i,-1%
CCC1=Nc2cc(C(=O)NCc3ccco3)ccc2Sc2ccc(Cl)cc21,4%,?,?,1.5µM*,1.5µM*,5.2µM*
CC(=O)c1cccc(NC(=O)C(Sc2ncnc3ccccc23)c2ccccc2)c1 (centres undefined),19%,-16%,i,i,i,-25%
Cc1cccc(C)c1-n1nnnc1C(c1ccccc1OC(F)(F)F)N1CCN(C/C=C/c2ccccc2)CC1 (centres undefined),-16%,?,i,?,i,-24%
CCCc1nnc(NC(=O)c2nc(S(=O)(=O)Cc3ccc(C)cc3)ncc2Cl)s1,?,?,.,i,?,-24%
Cc1ccc(C(=O)Nc2ccc3oc(-c4ccccc4C)nc3c2)cc1,-11%,.,?,i,i,.
CCN(c1ccccc1)S(=O)(=O)c1ccc(Cl)c(NC(=O)CN2CCCCCC2)c1,?,?,i,21µM*,?,?
CCCN1CNc2c(c(=O)[nH]c(=S)n2CCc2cccc(OC)c2)C1,.,4%,.,.,.,11%
SMILES,ATXN2 expr inh,HT1080 IDH1KD tx,ATXN viability,KB-V1 MDR tox,KB-3-1 cytotox,HT1080-NT tox
COc1ccc(C(=O)Nc2ccc(C)cn2)c(OC)c1,3.2µM*,-8%,i,16µM*,?,?
CC(=O)c1ccc(OCCCC(=O)Nc2cc(S(=O)(=O)N(C)C)ccc2C)cc1,7%,-1%,i,23µM*,?,1%
O=C(Cn1cc(/C=C\[N+](=O)[O-])c2ccccc21)Nc1ccccc1,?,3.7µM*,.,?,?,?
CC(=O)Nc1cc(C(=O)Nc2ccc3c(c2)N(C)C(=O)c2ccccc2S3)ccc1C,3%,.,?,?,4.1µM*,.
COc1cc(/C=C2\SC(=Nc3ccccc3)N(Cc3ccco3)C2=O)ccc1OC(C)C(=O)O (centres undefined),-1%,1%,i,i,?,-12%
Cc1nnc(SCC2=C(C(=O)O)N3C(=O)[C@@H](NC(=O)Cn4cnnn4)[C@@H]3SC2)s1,.,.,i,.,.,.
Cc1cccc(NC(=O)c2ccc(-n3cccn3)c([N+](=O)[O-])c2)c1,3%,0%,i,i,i,15%
COc1ccc(N2CCN(C(c3ccc(C)cc3)c3nnnn3C(C)(C)C)CC2)cc1 (centres undefined),.,.,.,i,i,.
COc1ccc(C2Nc3ccccc3C(=O)N2c2ccc(F)cc2)cc1CSc1ccccn1 (centres undefined),3%,1%,i,i,i,-4%
O=C(C1CCN(S(=O)(=O)c2cccnc2)CC1)N1CCN(c2cccc(Cl)c2)CC1,-24%,-3%,i,6.5µM*,?,-2%
CN(C(=O)c1cccc(NC(=O)Cc2ccc(NC(=O)C3CCN(C(=O)C4CCC4)CC3)cc2)c1)C1CCCC1,-4%,-19%,i,i,i,-13%

# Source: PubChem
